Test results reported in PubChem BioAssay (NCATS).
Records with an inconclusive call do not appear. Active and inactive are the calls of the source. Calls come from the whole dose curve; as a rule, active = well fitted curve in the direction sought with a large enough effect; inconclusive = small, poorly fitted or top-dose-only effect, or another doubt; inactive = no such curve, though single readings can be large; an effect the other way counts as inactive or inconclusive.

Tests used:
[1] = qHTS to identify inhibitors of the type 1 interferon - major histocompatibility complex class I in skeletal muscle: primary screen against the NCATS LOPAC collection (AID 1347405);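 note: human myoblasts with HiBiT tag on endogenous HLA-B stimulated by IFN-beta; lytic HiBiT luminescence reporting HLA-B protein level; % is set by controls: 0 for no effect and ±100 for the full control effect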
Summary of the method: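 HLA-B HiBiT myoblasts, IFN-b 4 ng/ml, dexamethasone-free medium; compounds 7-pt 1:4.3 titration, top 46 uM final; 24 h at 37 C; Nano-Glo HiBiT lytic reagent, 10 min RT, luminescence.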

[2] = qHTS to identify inhibitors of the type 1 interferon - major histocompatibility complex class I in skeletal muscle: primary screen against the NCATS Pharmaceutical Collection (AID 1347407);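 note: luminescence of HiBiT knocked into endogenous HLA-B as interferon-induced MHC class I level; % is set by controls: 0 for no effect and ±100 for the full control effect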
Summary of the method: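 A qHTS format is used: 8-point, 1:5 compound series with 46 uM top final concentration, applied alongside 4 ng/ml IFN-beta to HLA-B*08:01-HiBiT knock-in myoblasts. Luminescence is measured after 24 h treatment.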

[3] = qHTS for inhibitors of adenylyl cyclases using a fission yeast platform: a pilot screen against the NCATS LOPAC library (AID 1347410);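 note: plate controls were DMSO vehicle for no effect and DPI positive control for full effect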
Summary of the method: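 Inhibition of GNAS-stimulated AC9 activity in S. pombe was inferred from derepression of a PKA-repressed fbp1-GFP reporter, measured as cytometric fluorescence after 18 h at 30C with compounds at up to 57 µM.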

[4] = biological target: Protein phosphatase 1D (Homo sapiens) (UniProt O15297); assay: RapidFire Mass Spectrometry qHTS Assay for Modulators of WT P53-Induced Phosphatase 1 (WIP1) (AID 1347424);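 note: amount of dephosphorylated VEPPL-S-QETFS peptide product formed by WIP1; series mostly up to about 63 µM; plate controls were DMSO wells for no effect and GSK830371 inhibitor control at 10 µM for full effect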
Protein phosphatase 1D (Homo sapiens), sequence (O15297 whole entry, looked up): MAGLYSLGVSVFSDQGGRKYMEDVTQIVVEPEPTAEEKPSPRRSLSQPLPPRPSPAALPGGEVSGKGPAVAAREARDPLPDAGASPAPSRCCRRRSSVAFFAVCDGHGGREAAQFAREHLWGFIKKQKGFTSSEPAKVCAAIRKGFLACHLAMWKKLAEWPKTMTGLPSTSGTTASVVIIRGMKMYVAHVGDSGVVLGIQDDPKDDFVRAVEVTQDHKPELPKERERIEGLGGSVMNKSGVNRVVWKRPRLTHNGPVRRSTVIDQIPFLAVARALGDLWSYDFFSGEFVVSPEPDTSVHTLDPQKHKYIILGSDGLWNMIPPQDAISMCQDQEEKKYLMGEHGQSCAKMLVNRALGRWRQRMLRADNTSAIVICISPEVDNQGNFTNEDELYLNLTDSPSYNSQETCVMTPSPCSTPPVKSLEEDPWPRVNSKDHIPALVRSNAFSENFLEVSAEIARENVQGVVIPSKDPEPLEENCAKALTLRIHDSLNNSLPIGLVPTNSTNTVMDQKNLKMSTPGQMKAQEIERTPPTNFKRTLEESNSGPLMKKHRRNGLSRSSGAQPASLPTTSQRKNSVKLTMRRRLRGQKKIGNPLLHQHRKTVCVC
Summary of the method: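 Mass-spectrometric measurement of dephosphorylated peptide after a 5 min room-temperature reaction of 10 nM WIP1 with 2 uM phosphopeptide, following 1 h compound preincubation in 30 mM MgCl2 buffer.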

[5] = biological target: Protein phosphatase 1D (Homo sapiens) (UniProt O15297); assay: Rhodamine-PBP qHTS Assay for Modulators of WT P53-Induced Phosphatase 1 (WIP1) (AID 1347425); note: % of control where 0% means no effect
Summary of the method: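 WIP1 (5 nM final) was preincubated with compound for 1 hour at room temperature. It then dephosphorylated 10 uM VEPPL-pS-QETFS peptide in Tris-HCl pH 7.5 with 30 mM MgCl2. Released Pi was detected by 10 uM Rh-PBP fluorescence (ex 525/em 598 nm) read at 1-min intervals for 11 min, as delta f1 - f0.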

[6] = Validation qHTS assay for inhibitors of Activation Induced Cytidine Deaminase (AID): UDG Counterscreen signal (AID 1347427); note: 0% is about no effect
Summary of the method: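 Fluorescence at 560 nm excitation, 665 nm emission reports UDG signal after 250 mM NaOH (2x) addition and 30 min. Enzymes (AID 1 uM, UDG 2 U/mL, at 4/3x) preincubated 10 min with compound, then 4 h with 4x 250 nM DJC20/DJC23 substrate at room temperature.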

[7] = biological target: Single-stranded DNA cytosine deaminase (Homo sapiens) (UniProt Q9GZX7); assay: Validation qHTS assay for inhibitors of Activation Induced Cytidine Deaminase (AID): AID signal (AID 1347429); note: % is set by controls: 0 for no effect and ±100 for the full control effect
Single-stranded DNA cytosine deaminase (Homo sapiens), sequence (Q9GZX7 whole entry, looked up): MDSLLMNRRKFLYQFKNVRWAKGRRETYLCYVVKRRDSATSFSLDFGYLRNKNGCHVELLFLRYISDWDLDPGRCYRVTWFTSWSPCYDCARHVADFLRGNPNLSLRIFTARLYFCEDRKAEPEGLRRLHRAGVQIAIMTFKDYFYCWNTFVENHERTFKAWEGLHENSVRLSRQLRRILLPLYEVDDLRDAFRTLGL
Summary of the method: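 AID+UDG coupled FRET deamination; cpds up to 114 uM final; DJC20/DJC23 substrate, 4 hr RT; NaOH stop, 30 min RT; read Ex 540/Em 590.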

[8] = tested on: Zika virus NS2B-NS3 protease; assay: Primary screen GU AMC qHTS for Zika virus inhibitors (AID 1347154);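 note: 0% = no-inhibitor control and -100% = no-enzyme control; nearly all actives have a fitted effect of over 70% in size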
Summary of the method: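 Unlinked Zika NS2B hydrophilic domain/NS3 protease domain noncovalent complex (25 nM final) in 10 mM Tris-HCl pH 8.0, 0.01% Tween 20, with AMC peptide substrate. Fluorescence (ex 340, em 450 nm) change over 15 min, room temperature; percent inhibition fitted to 4-parameter Hill equation.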

[9] = biological target: Lysine-specific demethylase 5B (Homo sapiens) (UniProt Q9UGL1); assay: Optimization screen for KDM5B Histone Demethylases FDH coupled qHTS against the LOPAC library (AID 1347166); note: 0% is about no effect
Lysine-specific demethylase 5B (Homo sapiens), sequence (Q9UGL1 whole entry, looked up): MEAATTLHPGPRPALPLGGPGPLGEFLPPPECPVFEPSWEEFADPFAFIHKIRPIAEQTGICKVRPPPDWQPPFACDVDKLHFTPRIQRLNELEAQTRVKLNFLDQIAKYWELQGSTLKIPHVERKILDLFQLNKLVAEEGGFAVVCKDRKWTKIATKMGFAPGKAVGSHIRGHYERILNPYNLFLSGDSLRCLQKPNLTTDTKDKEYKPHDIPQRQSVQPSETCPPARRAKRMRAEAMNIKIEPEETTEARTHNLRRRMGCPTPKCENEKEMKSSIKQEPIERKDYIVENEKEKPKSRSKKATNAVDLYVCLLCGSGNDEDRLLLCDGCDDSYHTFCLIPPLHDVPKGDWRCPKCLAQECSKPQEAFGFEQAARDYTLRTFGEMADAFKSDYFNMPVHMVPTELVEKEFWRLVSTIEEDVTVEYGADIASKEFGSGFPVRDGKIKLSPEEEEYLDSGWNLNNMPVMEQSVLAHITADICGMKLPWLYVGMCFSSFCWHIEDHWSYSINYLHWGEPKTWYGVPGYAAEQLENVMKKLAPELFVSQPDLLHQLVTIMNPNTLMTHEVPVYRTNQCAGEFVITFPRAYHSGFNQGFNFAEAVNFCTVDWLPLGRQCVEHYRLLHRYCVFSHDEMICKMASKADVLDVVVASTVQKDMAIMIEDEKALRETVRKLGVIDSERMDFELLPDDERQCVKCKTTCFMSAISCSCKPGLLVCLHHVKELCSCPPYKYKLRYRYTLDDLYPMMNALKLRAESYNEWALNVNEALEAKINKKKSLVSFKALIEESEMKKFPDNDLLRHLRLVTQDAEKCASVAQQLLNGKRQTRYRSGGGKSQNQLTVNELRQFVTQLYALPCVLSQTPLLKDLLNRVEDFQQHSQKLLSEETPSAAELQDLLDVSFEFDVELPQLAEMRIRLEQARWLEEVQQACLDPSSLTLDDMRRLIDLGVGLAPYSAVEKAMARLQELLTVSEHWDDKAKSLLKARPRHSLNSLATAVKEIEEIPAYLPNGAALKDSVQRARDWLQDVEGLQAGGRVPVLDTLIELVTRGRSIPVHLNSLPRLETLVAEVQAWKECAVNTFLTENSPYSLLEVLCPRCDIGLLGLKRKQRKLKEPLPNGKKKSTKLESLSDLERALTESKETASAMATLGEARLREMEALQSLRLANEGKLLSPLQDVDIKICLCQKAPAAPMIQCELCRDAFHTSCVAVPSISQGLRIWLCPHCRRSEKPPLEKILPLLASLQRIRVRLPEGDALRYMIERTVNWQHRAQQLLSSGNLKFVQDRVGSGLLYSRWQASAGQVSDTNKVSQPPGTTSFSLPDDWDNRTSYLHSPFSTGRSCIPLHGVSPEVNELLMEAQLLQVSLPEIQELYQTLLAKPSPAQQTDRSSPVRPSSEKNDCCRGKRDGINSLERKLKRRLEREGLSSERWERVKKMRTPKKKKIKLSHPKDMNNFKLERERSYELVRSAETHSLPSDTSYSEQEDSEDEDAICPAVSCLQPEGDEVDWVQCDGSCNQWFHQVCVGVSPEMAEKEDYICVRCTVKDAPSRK
Summary of the method: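 KDM5BDeltaAP (200nM final) in 50mM HEPES pH 7.5, 0.01% Tween-20 was preincubated with compound for 10 min at room temperature. A substrate mix of 12.5uM H3K4Me3, 25uM a-ketoglutarate, ascorbate, Fe2+, NAD+ and formaldehyde dehydrogenase was then added. NADH fluorescence (340/450 nm) was read initially and after 30 min.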

[10] = qHTS to identify inhibitors of the type 1 interferon - major histocompatibility complex class I in skeletal muscle: primary screen against the NCATS Mechanism Interrogation Plate v5.0 (MIPE) Libary (AID 1347411);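 note: plate controls were vehicle for no effect and reference inhibitor for full effect; nearly all actives have a fitted effect of over 65% in size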
Summary of the method: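 HLA-B HiBit myoblasts, dexamethasone-free medium + 4 ng/ml IFN-b, 24 h compound, 11-pt 1:3 from 46 uM final. Readout: Nano-Glo HiBiT lytic luminescence after 10 min lysis, RT.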

COC(=O)[C@@H](N)Cc1ccc(O)c(O)c1
inactive: Potency [1] | Potency [2] | outcome [3] | Potency [4] | outcome [5] | outcome [6] | Potency [7]

Cc1ccc(=O)n(-c2ccccc2)c1
inactive: outcome [8] | Potency [1] | Potency [2] | outcome [3] | Potency [4] | outcome [5] | outcome [6] | Potency [7]

CCCCNC(=O)NS(=O)(=O)c1ccc(C)cc1
inactive: outcome [8] | Potency [9] | outcome [3] | Potency [4] | outcome [5] | outcome [6] | Potency [7]

CCCOc1ccccc1-c1nc2n[nH]nc2c(=O)[nH]1
inactive: outcome [8] | Potency [1] | Potency [2] | outcome [3] | Potency [4] | outcome [6] | Potency [7]

Brc1c(NC2=NCCN2)ccc2nccnc12
inactive: outcome [8] | Potency [1] | Potency [2] | outcome [3] | outcome [6]

C[N+](C)(C)CCCCCCCCCC[N+](C)(C)C
inactive: outcome [8] | Potency [9] | Potency [1] | Potency [2] | outcome [3] | Potency [4] | outcome [6] | Potency [7]

COCCOC(=O)C1=C(C)NC(C)=C(C(=O)OC(C)C)C1c1cccc([N+](=O)[O-])c1 (stereo not given)
inactive: outcome [8] | Potency [9] | Potency [2] | outcome [3] | Potency [4] | outcome [5] | outcome [6] | Potency [7]

CN(C)C(=O)Oc1cccc([N+](C)(C)C)c1
inactive: outcome [8] | Potency [9] | Potency [1] | Potency [2] | outcome [3] | Potency [4] | outcome [6] | Potency [7]

CCN1CCC[C@H]1CNC(=O)c1c(O)c(Cl)cc(Cl)c1OC
inactive: outcome [8] | Potency [1] | Potency [2] | outcome [3] | Potency [4] | outcome [5] | outcome [6] | Potency [7]

CC(C)NNC(=O)c1ccncc1
inactive: outcome [8] | Potency [9] | Potency [1] | Potency [2] | outcome [3] | Potency [4] | outcome [6] | Potency [7]

Cc1cc(C)c(/C=C2\C(=O)Nc3ccccc32)[nH]1
inactive: outcome [8] | Potency [9] | outcome [3] | Potency [10] | Potency [4] | outcome [6]

COCC(=O)O[C@]1(CCN(C)CCCc2nc3ccccc3[nH]2)CCc2cc(F)ccc2[C@@H]1C(C)C
inactive: outcome [8] | Potency [9] | outcome [3] | Potency [4] | outcome [5] | outcome [6] | Potency [7]

NC/C=C/C(=O)O
inactive: outcome [8] | Potency [9] | Potency [1] | Potency [2] | outcome [3] | Potency [4] | outcome [6] | Potency [7]

C[C@]12C=CC(=O)C=C1CC[C@H]1[C@@H]3C[C@@H](O)[C@](O)(C(=O)CO)[C@@]3(C)C[C@H](O)[C@@]12F
inactive: outcome [8] | Potency [9] | outcome [3] | Potency [4] | outcome [5] | outcome [6] | Potency [7]

C[N+](C)(C)CCOC(=O)CCC(=O)OCC[N+](C)(C)C
inactive: outcome [8] | Potency [9] | Potency [1] | Potency [2] | outcome [3] | Potency [4] | outcome [6] | Potency [7]

C[C@@H](O)[C@H]1C(=O)N2C(C(=O)O)=C(SCCN=CN)C[C@H]12
inactive: outcome [8] | Potency [9] | Potency [1] | Potency [2] | outcome [3] | Potency [4] | outcome [5] | outcome [6] | Potency [7]

CN1C(=O)CC[C@H]1c1cccnc1
inactive: outcome [8] | Potency [9] | Potency [1] | Potency [2] | outcome [3] | Potency [4] | outcome [6] | Potency [7]

CCCCCCCC/C=C\CCCCCCCC(=O)NCc1ccc(O)c(OC)c1
inactive: outcome [8] | Potency [9] | Potency [1] | Potency [2] | outcome [3] | Potency [4] | outcome [5] | outcome [6] | Potency [7]

CCc1cccc(N(C)C(N)=Nc2cccc3ccccc23)c1
inactive: outcome [8] | Potency [9] | Potency [1] | Potency [2] | outcome [3] | Potency [4] | outcome [5] | outcome [6] | Potency [7]

NS(=O)(=O)c1cc2c(cc1Cl)NC(C1CC3C=CC1C3)NS2(=O)=O (stereo not given)
inactive: outcome [8] | Potency [9] | Potency [1] | Potency [2] | outcome [3] | Potency [4] | outcome [5] | outcome [6] | Potency [7]

CN1CCN(CC(=O)N2c3ccccc3C(=O)Nc3cccnc32)CC1
inactive: outcome [8] | Potency [9] | Potency [1] | activity change, negative = inhibition [2] -1.82% [at 3.83 µM] | outcome [3] | activity change, negative = inhibition [4] -2.97% [at 6.17 µM] | activity change, negative = inhibition [5] 8.19% [at 4.81 µM] | outcome [6] | Potency [7]

Cc1nc2c([nH]1)c(=O)n(C)c(=O)n2Cc1ccco1
inactive: outcome [8] | Potency [9] | Potency [1] | Potency [2] | outcome [3] | Potency [4] | outcome [6] | Potency [7]

C#CCN(C)CCCOc1ccc(Cl)cc1Cl
inactive: outcome [8] | Potency [9] | Potency [1] | Potency [2] | outcome [3] | Potency [4] | outcome [5] | outcome [6] | Potency [7]
